Measurements published in PubChem BioAssay (NCI).
About 83,000 compounds went through this panel and 20% of them were active in at least one assay; those are over-represented in the sample as a whole.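 The endpoint reported here, percent growth, reads 100 for growth as untreated, 0 for no net growth and -100 for all cells dead.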 Unmarked numbers belong to inactive results. Calls of active or inactive are those of the source. The calls were made as follows: active = growth percent below 10; inactive = the rest.

The compounds below were run on HS 578T breast (assay: NCI-60 one-dose screen, 48 h (100 = growth as untreated, 0 = no growth, -100 = all killed)). Details: 10 µM unless noted.

| Structure (SMILES) | growth |
| --- | --- |
| O=C(NNc1nc2cc(C(F)(F)F)ccc2n2cccc12)c1cnccn1 | 16.3% |
| Cc1cccc(NC(=O)[C@]23CCC(C)(C)CC2C2=CCC4[C@@]5(C)C[C@@H](O)[C@H](O)[C@@](C)(CO)C5CC[C@@]4(C)[C@]2(C)CC3)c1 (some centres undefined) | 31% |
| CCCCSc1nc(NCCc2c[nH]c3ccccc23)c(C#N)c(-c2ccc(F)cc2)n1 | 58.3% |
| COc1ccc(-c2ccnc(SCc3cc4cc(Cl)ccc4[nH]c3=O)n2)cc1 | -5.84% (active) |
| O=c1[nH]c2ccccc2cc1CSc1nccc(-c2ccc3ccccc3c2)n1 | 71% |
| CCCCCCCCc1ccc(S(=O)(=O)Nc2ccc(CC)cc2C(=O)O)cc1 | 103% |
| COc1cc(OC)c2c3nc4cc(C)c(C)cc4nc3n(CCN(C)C)c2c1 | 84.2% |
| COc1ccc(C(=O)/C=C/c2cccc(Cl)c2Cl)cc1S(N)(=O)=O | 35.6% |
| COc1ccc(C(=O)/C=C/c2cccnc2)cc1S(N)(=O)=O | 89.9% |
| Cc1cc2nc3c4ccccc4n(CC4=NCCN4)c3nc2cc1C | 76.4% |
| CCCCCCCCc1ccc(C(=O)Nc2cccc(P(=O)(O)O)c2)cc1 | 102% |
| Cc1cc2nc3c([nH]c2cc1C)c1ccc(=O)cc1n3CCN(C)C | 81.3% |
| O=C(c1ccc(Cl)cc1)c1ccc(OCCCN2CCN(c3ccncc3)CC2)cc1 | 53.7% |
| CCCCSc1nc(NCCc2c[nH]c3ccccc23)c(C#N)c(-c2ccccc2)n1 | 39.6% |
| O=C1N/C(=N\c2nccs2)S/C1=C\C=C/c1ccccc1 | 85.2% |
| CC(=O)OC[C@@]1(C)C2CC[C@]3(C)C(CC=C4C5CC(C)(C)CC[C@]5(C(=O)Nc5cccc(C)c5)CC[C@]43C)[C@@]2(C)C[C@@H](OC(C)=O)[C@@H]1OC(C)=O (some centres undefined) | 77% |
| COc1ccc(C(SCCNCc2cc(N(C)C)ccn2)(c2ccccc2)c2ccccc2)cc1 | -23.1% (active) |

| Structure (SMILES) | growth |
| --- | --- |
| O=c1onc(-c2cc3ccccc3nc2Cl)n1-c1cccc2ccccc12 | 30% |
| COc1ccc(C2=NN(c3ccccc3)C(c3ccc(OCc4ccccc4)c(OC)c3)C2)cc1OC (centres undefined) | 94.1% |
| Nc1n[nH]c2cccc(C#Cc3cccc(NC(=O)c4cccc(Cl)c4)c3)c12 | 43.2% |
| O=C(Cn1c2c(sc1=O)[C@H]1[C@@H](O)[C@@H](O)[C@H](O)[C@@H]1CS2)N1CCOCC1 | 93.3% |
| COc1ccc2c(c1)C(=N/N=C(\C)c1ccc(OC)c(S(N)(=O)=O)c1)C(=O)N2 | 70.3% |
| CCCSc1nc(NCCc2c[nH]c3ccccc23)c(C#N)c(-c2ccc(F)cc2)n1 | 34.9% |
| O=c1[nH]c2ccccc2cc1CSc1cccc(Nc2nccc(-c3ccc4ccccc4c3)n2)c1 | 105% |
| CCN(CC)c1ccnc(CNCCSC(c2ccccc2)(c2ccccc2)c2ccc(C)cc2)c1 | -49.3% (active) |
| CN(C)CCn1c2ccccc2c2nc3cc(C(F)(F)F)ccc3nc21 | 65.8% |
| CC1(C)CC[C@]2(C(=O)Nc3ccc(Br)cc3)CC[C@]3(C)C(=CCC4[C@@]5(C)C[C@@H](O)[C@H](O)[C@@](C)(CO)C5CC[C@]43C)C2C1 (some centres undefined) | -0.476% (active) |
| CCC(C)(C)c1ccc(OCCCCCCN2CCN(c3ccncc3)CC2)cc1 | -7.9% (active) |
| COc1ccc(C(=O)/C=C/c2ccc(Cl)c(Cl)c2)cc1S(N)(=O)=O | 86.9% |
| Cc1cc(N=C2NC(=O)CS2)n[nH]1 | 102% |
| Cc1ccc(C(=O)CSc2nc3ccc(F)cc3c(=O)n2-c2ccc(Cl)cc2)cc1 | -18.9% (active) |
| COc1ccc(C(=O)/C=C/c2cccc(Br)c2)cc1S(N)(=O)=O | 30.8% |
| Cc1sc(C(NC(=O)OCCn2c([N+](=O)[O-])cnc2C)C(F)(F)Cl)nc1-c1ccc(OC(F)(F)F)cc1 (centres undefined) | -31.1% (active) |
| COc1ccc(NC(=O)Cn2c3c(sc2=O)[C@H]2[C@@H](O)[C@@H](O)[C@H](O)[C@@H]2CS3)cc1 | 107% |
